Assay outcomes from PubChem.
ASK1 primary = ASK1 kinase inhibitors, primary screen, biochemical, AlphaScreen | Mitogen-activated protein kinase kinase kinase 5 (Homo sapiens), Q99683 | AlphaScreen MKK6 phosphorylation by ASK1, luminescence | inhibition, % at 7.44 µM | 22,000 compounds, 0.99% hits; in the data active means inhibition above about 35%;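 further: 0% = median of compound wells and 100% = no enzyme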
ULK1 inh = ULK1 kinase inhibitors, primary screen, biochemical, AlphaScreen | 30,000 compounds, 1.9% hits | Serine/threonine-protein kinase ULK1 (Homo sapiens), O75385 | AlphaScreen Atg13 phosphorylation by ULK1, luminescence | inhibition, % at 5.96 µM; in the data active means inhibition above about 43%;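 further: 0% = median of compound wells and 100% = no enzyme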
AlphaScreen intf = AlphaScreen signal interference by compounds, dose response, artefact control for ASK1 inhibitor project, biochemical, TruHits beads. signal interference counterscreen. AID 1159604, 2016. IC50, µM. 220 compounds, 20% hits. shares compounds with ASK1 primary;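 active means IC50 of 10 µM or lower in the counterscreen; inactive means IC50 above 10 µM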;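 further: loss of AlphaScreen light from TruHits beads alone with no ASK1 enzyme present; potency of signal reduction so a low IC50 flags an assay artifact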
* marks the source's active call; other numbers are inactive results; i = inactive; . = not tested or not shown; ! = not active in a repeat. A selection: hits, their analogues and other compounds. The true share with any hit is near 2.5%.

SMILES | ASK1 primary | ULK1 inh | AlphaScreen intf
Cc1cc(Nc2ccccc2)nc(-c2ccc(C(=O)N3CCN(C)CC3)cc2)n1 | -9.9 | 3.0 | .
CN(C)c1cccc(Nc2nc(Nc3ccc4c(c3)OCO4)c3ncn(Cc4ccc(C(F)(F)F)cc4)c3n2)c1 | 49.8* | 32.0 | >18.1
CCN(CC)c1nc(Nc2ccc3c(c2)OCO3)nc(N2CCC(N3CCOCC3)CC2)n1 | 38.9* | -10.2 | >19.9
CN(C)CCNc1onc(-c2ccnc(Nc3ccc(N4CCOCC4)cc3)c2)c1-c1ccc(F)cc1 | 32.8 | 14.1 | .
Oc1ccc(CCNc2ncnc3nc(N4CCN(Cc5ccc6c(c5)OCO6)CC4)[nH]c23)cc1 | 41.2* | 13.4 | i
Cc1ncn(-c2ccc(Nc3nccc(-c4cc(F)cc(-c5ccnn5C)c4)n3)cc2)n1 | 19.2 | 14.9 | .
Cc1ncn(-c2ccc(Nc3nccc(-c4ccc(C#N)c(N5CCCC5)c4)n3)cc2)n1 | -4.3 | -8.8 | .
CN(C)CCCOc1cc(-c2cn[nH]c2)c(F)cc1NC(=O)C(N)c1ccc(Cl)cc1 (stereo not drawn) | 10.2 | 19.6 | .
CC(C)n1cnc2c(Nc3ccccc3)nc(Nc3ccncc3)nc21 | -10.9 | 45.9* | .
CC(C)n1cnc2c(NCc3cccc(C(F)(F)F)c3)nc(Nc3ccccc3)nc21 | 6.5 | -24.5 | .
CN(C)c1cccc(Nc2nc(NCCc3ccc(O)cc3)c3ncn(Cc4ccc(C(F)(F)F)cc4)c3n2)c1 | 36.8* | 32.5 | >18.8
FC(F)(F)c1cccc(CNc2nc(Nc3ccc(N4CCOCC4)cc3)nc3nc[nH]c23)c1 | 45.5*! | 32.4 | i
Cc1nc(-c2ccc3cnc(Nc4ccc(-n5cnc(N6CCOCC6)n5)cc4)nc3c2)n[nH]1 | -20.5 | 19.1 | .
CN(C)CCN(C)c1nc(C2COc3ccccc3O2)nc2ccc(-c3ccnc(N)n3)cc12 (stereo not drawn) | 19.4 | 7.0 | .
O=C(Nc1ccc(Oc2ccccc2)cc1)c1ccnc(-c2ccc(N3CCOCC3)nc2)c1 | 6.3 | 3.2 | .
CC(=O)c1ccc2c(c1)CC(c1nc3ncc(-c4ccnc(N)n4)cc3[nH]1)CO2 (stereo not drawn) | 6.1 | 24.1 | .
CN(C)c1cccc(Nc2nccc(Nc3ccc4c(c3)OCO4)n2)c1 | 36.3* | -1.8 | i
CCNc1nc(Nc2ccc3c(c2)OCO3)c2cc(OC)c(OC)cc2n1 | 12.7 | -0.8 | .
COc1cc(Nc2nc(Nc3ccc(N4CCOCC4)cc3)c3ncn(Cc4ccc(C(F)(F)F)cc4)c3n2)cc(OC)c1OC | 36.8* | 4.3 | >17.8
COc1cc2nc(Nc3ccc(N4CCOCC4)cc3)nc(Nc3ccc(NC(C)=O)cc3)c2cc1OC | 31.0 | 4.3 | .
Cn1cc(-c2ccc3cnc(Nc4ccc(-n5cnc(-c6ccccn6)n5)cc4)nc3c2)cn1 | 8.1 | 16.5 | .
O=C(NCCN1CCOCC1)c1cccc(Nc2ccc3ncccc3c2)n1 | -12.4 | 1.3 | .
O=C(NCCOc1ccccc1)C1CCN(c2ccc(Cl)nn2)CC1 | 1.8 | 2.4 | .
Fc1cc(-c2ccnc(Nc3ccc(-n4cnc(N5CCOCC5)n4)cc3)n2)cc(N2CCOCC2)c1 | 23.9 | 5.3 | .
COc1ccc(CCNc2nc(Nc3ccc(N4CCOCC4)cc3)nc3cc(OC)c(OC)cc23)cc1 | 52.8* | 3.8 | 6.78*
SMILES | ASK1 primary | ULK1 inh | AlphaScreen intf
COc1cc(Nc2nc(-c3cccc(C(C)=O)c3)ncc2C)cc(OC)c1OC | 7.0 | 24.5 | .
CC(=O)Nc1ccc(Nc2nc(Nc3ccc(N4CCOCC4)cc3)nc3c2ncn3C(C)C)cc1 | 23.2 | 16.4 | .
COc1cc(Nc2nc(Nc3cccnc3)nc3nc[nH]c23)cc(OC)c1OC | -2.5 | 22.5 | .
CCCNc1nc(N2CCN(c3ccccn3)CC2)nc2c1ncn2-c1ccsc1 | 15.8 | 4.8 | .
COCCN(Cc1cccc(F)c1)C(=O)c1nc2ccc(-c3cn[nH]c3)cc2s1 | -16.4 | -22.5 | .
CC(=O)Nc1ccc(NC(=O)c2cnc(N3CCN(c4ccccn4)CC3)s2)cc1 | 23.4 | 7.9 | .
CN1CCN(C(=O)c2ccc(-c3nccc(Nc4ccc(N5CCOCC5)cc4)n3)cc2)CC1 | 6.7 | 8.3 | .
CC(C)n1cnc2c(Nc3ccc4c(c3)OCO4)nc(N3CCN(Cc4ccc5c(c4)OCO5)CC3)nc21 | 15.8 | 23.7 | .
COc1cc(N2CCOCC2)ccc1Nc1cc(Nc2ccc(F)cc2OC)c(C(F)(F)F)cn1 | 18.4 | 25.7 | .
O=C(Nc1ccc2[nH]ncc2c1)C1CCN(C(=O)Nc2ccc(Br)cc2)C1 (stereo not drawn) | -6.1 | 4.3 | .
c1cn(-c2ccc(Nc3nc4ncnc(Nc5ccc6c(c5)OCO6)c4[nH]3)cc2)cn1 | 39.2* | 11.0 | >21.9
O=C(NCc1cccc(C(F)(F)F)c1)c1cnc(Nc2ccc(-n3ccnc3)cc2)s1 | 21.1 | 17.5 | .
COc1c(-c2cnn(C)c2)ccc2cnc(Nc3ccc(-n4cnc(N5CCOCC5)n4)cc3)nc12 | 42.3* | 82.7* | >19.2
CN(C)c1cc(F)cc(-c2ccnc(Nc3ccc(-n4cnc(N5CCC(O)CC5)n4)cc3)n2)c1 | 38.6* | -32.8 | >19.2
c1ccc(Nc2nc(Nc3ccc(-n4ccnc4)cc3)nc3nc[nH]c23)cc1 | -9.0 | 23.5 | .
COc1ccc(CCNc2nc(Nc3ccncc3)nc3nc[nH]c23)cc1 | -0.4 | 25.2 | .
c1ccc(CN2CCC(Nc3nc(Nc4ccc(N5CCOCC5)cc4)nc4c3ncn4C3CCCCC3)CC2)cc1 | 50.0* | 12.5 | 8.12*
NC(=O)c1ccc(-c2nc(NCc3cccc(C(F)(F)F)c3)c3ncn(-c4ccccc4)c3n2)cc1 | 38.7* | -13.1 | >18
O=C(NCCc1ccc(O)cc1)c1ccnc(Nc2nccc3ccccc23)c1 | 8.9 | -0.4 | .
CN(C)c1cccc(Nc2nc3ccc(C(=O)NCc4ccccc4)cc3s2)c1 | 23.5 | 14.1 | .
COc1cc2nc(Nc3ccc(N4CCOCC4)cc3)nc(Nc3ccc4c(c3)OCO4)c2cc1OC | 54.0* | -1.1 | 4.84*
COc1cc2nc(Nc3cccc(N(C)C)c3)nc(Nc3ccc4c(c3)OCO4)c2cc1OC | 61.0* | 0.4 | 3.64*
Cn1cc(-c2ccc3cnc(Nc4ccc(-n5cnc(N6CCOCC6)n5)cc4)nc3c2)cn1 | 47.9* | 56.2* | >19.2
O=C(Cc1cn(-c2ccc(Nc3nccc4ccccc34)nn2)c2ccccc12)Nc1ccc2c(c1)OCO2 | 45.5* | 9.5 | >21.6
Cn1c(-c2ccccc2)cnc1SCC(=O)NCc1ccccc1Cl | . | -5.0 | .
SMILES | ASK1 primary | ULK1 inh | AlphaScreen intf
COc1cc2nc(Nc3ccc(N4CCOCC4)cc3)nc(NCCOc3ccccc3)c2cc1OC | 56.8* | -0.7 | 5.83*
c1cncc(CNc2nc(Nc3ccc4c(c3)OCO4)c3ncn(-c4ccsc4)c3n2)c1 | 28.6 | 52.9* | .
Cc1cc(NCCOc2ccccc2)nc(N2CCN(Cc3ccc4c(c3)OCO4)CC2)n1 | 0.3 | -5.7 | .
COc1cccc(CNC(=O)c2cc3ccc(-c4cn[nH]c4)cc3n2CCCO)c1 | 7.5 | -18.0 | .
NC(=O)c1ccc(-c2nc(NCc3cccc(C(F)(F)F)c3)c3ncn(Cc4ccc(C(F)(F)F)cc4)c3n2)cc1 | 40.5* | -6.1 | >17.3
CN(C)c1cccc(Nc2ccc(-n3cc(CC(=O)Nc4ccc5c(c4)OCO5)c4ccccc43)nn2)c1 | 43.2* | 20.6 | >19
CC(C)(C)C(=O)N1CCN(c2nc(-c3ccccc3)c(S(C)(=O)=O)cc2C#N)CC1 | . | 2.8 | .
